The AC50 is the concentration giving half of the maximal activity seen.

Active and inactive are the calls of the source. The calls were made as follows: active = hit-call score of the fitted dose curve at least 0.9, where 1 is the maximum; inactive = score below 0.9.

A short description of the experiment: CEETOX_H295R_OHPROG: CeeTox H295R High-throughput Steroidogenesis Assay for OH-Progesterone (OHPROG) (AID 2283435). Conditions: actives raise or lower the signal. As to the method:
CEETOX_H295R is a cell-based, multiplexed-readout assay that uses H295R, a human adrenal gland cell line, with measurements taken at 48 hours after chemical dosing in a 96-well plate.CEETOX_H295R_OHPROG is one of 23 assay component(s) measured or calculated from the CEETOX_H295R assay. It is designed to make measurements of hormone induction, a form of inducible reporter, as detected with absorbance signals by HPLC-MS-MS technology.Data from the assay component CEETOX_H295R_OHPROG was analyzed into 1 assay endpoint. This assay endpoint, CEETOX_H295R_OHPROG, was analyzed with bidirectional fitting relative to DMSO as the negative control and baseline of activity. Using a type of inducible reporter, gain or loss-of-signal activity using HPLC-MS-MS was used to understand synthesis of 17alpha-hydroxyprogesterone in H295R cell line at 48hr of chemical exposure. To generalize the intended target to other relatable targets, this assay endpoint is annotated to the steroid hormone intended target family, where the subfamily is progestagens.
Cell culture and media preparation procedures were conducted in accordance with OECD Test No. 456 guidelines, with minor modifications. H295R cells (ATCC CRL-2128) were expanded for 5 passages and frozen in batches in liquid nitrogen. Prior to the steroidogenesis assay, H295R cells were thawed and passed at least 4 times. The maximum passage was 10. Cells were maintained in a 1:1 mixture of DMEM/F12 supplemented with 5ml/L ITS+ Premix (BD Bioscience) and 12.5 ml/L Nu-Serum (BD Bioscience). After seeding cells into 96-well plates at 50-60% confluency, cells were allowed to adhere overnight. Prior to chemical testing, culture medium was replaced with 175 uL medium containing 10 uM forskolin to stimulate steroidogenesis for 48 hours. Following prestimulation, forskolin medium was replaced with medium containing test chemical solubilized in DMSO (ensuring a final concentration of 0.1% DMSO). Test chemicals were incubated for 48 hours, then the medium was removed and split into 2 vials containing approximately 75uL each, and stored at -80 C prior to hormone analysis. For steroid quantification, media samples were shipped to OpAns, LLC (Durham, NC) on dry ice, and samples were thawed to room temperature prior to liquid-liquid extraction. Steroid hormones were extracted from media samples using methyl tertbutyl ether (MTBE). An extra derivatization with dansyl chloride was included for estrogen (estrone and estradiol) detection only. Steroid hormones were separated by HPLC, eluted using a reverse phase C18 gradient with electrospray positive ionization, followed by quantification by tandem mass spectrometry (MS/MS). Data were acquired on a MassHunter Workstation Acquisition version B03.01 (Agilent Technologies, Inc.) and processed using MassHunter Quantitative Analysis for QQQ. Accuracy was determined for each hormone analyte from 3 standards to determine upper and lower limits of quantification (ULOQ and LLOQ, respectively) using a 7-point standard curve. Precision and accuracy of the extraction and quantification methods were calculated as the percent relative standard deviation (%RSD) of the spiked standards and percent spiked standard recovered, respectively. […] Test medium was removed following chemical exposure, and cell viability was evaluated in the same wells by MTT. MTT procedures were as follows: after removal of test medium, 500 uL of 0.5 mg/ml of 3-[4,5-dimethylthiazol-2-y]2,5-diphenyltetrazoliumbromide solution was added to the cells. Following a 4-hour incubation at 37 C and 5% CO2 to allow formazan-crystal formation, the MTT solution was removed and blue formazan salt crystals were solubilized using 500uL anhydrous isopropanol with shaking for 20 minutes. Absorbance was read at 570 and 650nm using a Packard Fusion microplate reader. Background correction of absorbance units was used to determine percent change relative to controls. […]
As for `CCOC(=O)C1=NN(c2ccc(Cl)cc2Cl)C(C)(C(=O)OCC)C1` (configuration not stated), the compound was classed as inactive.
In the case of `COc1ccc(-c2coc3cc(O)cc(O)c3c2=O)cc1`, the AC50 was 7.4 µM (active).
`C=C[C@@]1(C)CC(=O)[C@]2(O)[C@@]3(C)[C@@H](O)CCC(C)(C)[C@@H]3[C@H](O)[C@H](OC(C)=O)[C@@]2(C)O1`: the AC50 is 0.799 µM (active).
With `CCN1CN(CC)CN(CC)C1`, the compound was classed as inactive.
`CC(C)(c1ccccc1)c1ccc(Nc2ccc(C(C)(C)c3ccccc3)cc2)cc1`: the AC50 is 0.359 µM (active).
On the same count and under the same terms, under `O=C(OCc1ccccc1)c1ccc(O)cc1` stands 13.5 µM (active).
On to `COc1ccc(C(=O)c2ccccc2)c(O)c1`, for which the outcome was inactive.
Regarding `O=C(O)c1cc(O)c2ccccc2c1O`, the compound was classed as inactive.
`CN(C)c1ccc2nc3ccc(=[N+](C)C)cc-3sc2c1`: the compound was called inactive.
Take `Cc1ccc([N+](=O)[O-])cc1N`: the AC50 is 18.8 µM (active).
On to `C=CC(=O)OCCCCCCOC(=O)C=C`, for which the outcome was inactive.
On the same count and under the same terms, under `CC(C)(C)NC(=O)[C@H]1CC[C@H]2[C@@H]3CC[C@H]4NC(=O)C=C[C@]4(C)[C@H]3CC[C@]12C` stands “inactive”.

Source of the values: PubChem BioAssay (EPA / NIEHS).
